Screen size: about 220,000 compounds; about 2,000 (0.91%) were called active. Inconclusive results (about 2%) are left out. Cut-off read from the data, not from the text of the source: inconclusive = inhibition above about 80% without an active follow-up result; inactive = below that; test concentration not stated here. A selection follows. Potency and affinity values are given separately.
Test: M. tuberculosis H37Rv growth inhibitors, H37Rv strain (AID 1626);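 note: bacteria incubated seven days before Alamar blue readout; 0% = bacteria only wells and 100% = bacteria with antibiotic wells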
Settings: stronger effect = higher value, concentration not given here

Compound	inhibition
c1ccc2c(c1)N1CCN=C1N2CCN1CCCCC1	-2.04% (inactive)
c1ccc2c(c1)N1CCCN=C1N2CCN1CCCCC1	1.49% (inactive)
O=C(Nc1ccc2c(c1)OCO2)C1CCN(C(=O)c2cccs2)CC1	0.36% (inactive)
O=c1oc(-c2cccc(Cl)c2)nc2c1cnn2-c1ccccc1	22.1% (inactive)
O=c1oc(-c2ccccc2)nc2c1cnn2-c1ccccc1	19.8% (inactive)
N#C/C(=C\c1ccc(Cl)c([N+](=O)[O-])c1)c1ccccn1	6.45% (inactive)
CCOC(=O)c1c(NC(=O)CNCC(O)CO)sc(C)c1C (stereo unspecified)	4.88% (inactive)
O=C(Cn1cnc([N+](=O)[O-])n1)NC1CC1	-0.97% (inactive)
Nc1nc(Cl)cc(Sc2ccc3ccccc3c2)n1	8.65% (inactive)
Nc1nc(Cl)cc(Sc2ccc(F)cc2)n1	4.27% (inactive)
Cc1cc(NC(=O)CSc2nc(N)c(NC(=O)c3ccccc3)c(=O)[nH]2)no1	-1.25% (inactive)
CCOC(=O)N1CCN(S(=O)(=O)/C=C/c2ccccc2)CC1	-17.8% (inactive)
CCOC(=O)N1CCN(C/C(C)=C/c2ccccc2)CC1	-4.4% (inactive)
CC(C)(C)NS(=O)(=O)c1ccc(CCC(=O)Nc2ccc3c(c2)OCCO3)cc1	-4.02% (inactive)
COc1ccccc1S(=O)Cc1ccc(C(=O)O)o1 (stereo unspecified)	-6.58% (inactive)
CN(C)[C@@H]1C(=O)C(C(N)=O)=C(O)[C@@]2(O)C(=O)C3=C(O)c4c(O)cccc4[C@@](C)(O)[C@H]3C[C@@H]12	-3.76% (inactive)
C[C@H]1c2cccc(O)c2C(O)=C2C(=O)[C@]3(O)C(O)=C(C(N)=O)C(=O)[C@@H](N(C)C)[C@@H]3[C@@H](O)[C@@H]21	63.7% (inactive)
C=C1c2cccc(O)c2C(O)=C2C(=O)[C@]3(O)C(O)=C(C(N)=O)C(=O)[C@@H](N(C)C)[C@@H]3[C@@H](O)[C@H]12	1.79% (inactive)
CN(C)[C@@H]1C(=O)C(C(N)=O)=C(O)[C@@]2(O)C(=O)C3=C(O)c4c(O)cccc4[C@@](C)(O)[C@H]3[C@H](O)[C@@H]12	11.9% (inactive)

Compound	inhibition
CCN(CC)c1nc2ccccc2[nH]c1=O	-5.3% (inactive)
COc1ccc(C(=O)N/N=C/c2sc(=O)n(Cc3cccc(C(=O)O)c3)c2Cl)cc1	-6.32% (inactive)
O=C(NCc1cccc(Br)c1)C1CC(c2ccc(C(F)(F)F)cc2)=NO1 (stereo unspecified)	18.7% (inactive)
O=C(O)c1cccc(N2C(=O)/C(=C/c3ccc([N+](=O)[O-])cc3)C=C2c2ccccc2)c1	1.03% (inactive)
O=C1/C(=C/c2ccc([N+](=O)[O-])cc2)C=C(c2ccccc2)N1c1ccccc1	-2.05% (inactive)
COCCCNC(=O)c1ccc(CS(=O)(=O)c2ccc(Br)cc2)o1	-8.42% (inactive)
Cc1nc(CNC(=O)CC2C(=O)NCCN2Cc2cccc(Oc3ccccc3)c2)cs1 (stereo unspecified)	-3.5% (inactive)
COc1cc2c(cc1OC)C(C)N(C(C)=O)CC2 (stereo unspecified)	-6.23% (inactive)
COC(=O)c1sccc1NC(=O)c1sccc1C	0.49% (inactive)
CCCCOc1ccc(C(=O)Nc2ccc(N3CCN(C)CC3)cc2)cc1	16.1% (inactive)
Cc1cc(C)c(NC(=O)c2cn3c4c(c(N5CCN(C)CC5)c(F)cc4c2=O)OCC3C)c(C)c1 (stereo unspecified)	9.11% (inactive)
COc1ccc(CCC(=O)Nc2cccc(Cl)c2)cc1	10.2% (inactive)
Cc1nc2c(C)cccc2cc1C(=O)N/N=C/c1ccc(C(=O)O)cc1	-1.57% (inactive)
Cc1ccc(NC(=O)/C=C/c2cccs2)c([N+](=O)[O-])c1	-6.44% (inactive)
Cc1ccc(NC(C)C(=O)N/N=C/c2ccc([N+](=O)[O-])s2)cc1 (stereo unspecified)	75% (inactive)
Cc1cc(C)cc(NC(=O)/C=C/c2ccc([N+](=O)[O-])s2)c1	15.5% (inactive)
O=C(/C=C/c1cccs1)Nc1ccc([N+](=O)[O-])cc1	4.49% (inactive)
COC(=O)c1cccc(NC(=O)/C=C/c2ccc([N+](=O)[O-])cc2)c1	3.4% (inactive)
COC(=O)c1cccc(NC(=O)/C=C/c2cccc([N+](=O)[O-])c2)c1	-2.96% (inactive)

Compound	inhibition
CCCC(c1nnnn1C(C)(C)C)N1CCN(Cc2ccccc2OC)CC1 (stereo unspecified)	-3.31% (inactive)
CCOC(=O)c1[nH]c(C)c(C(=O)NCc2cccnc2)c1C	-1.85% (inactive)
O=C(NCc1ccccn1)c1ccc(Cl)c(S(=O)(=O)Nc2ccccc2C(=O)NCc2ccccn2)c1	-4.28% (inactive)
CCN1CCN(C(=O)c2cn(CCOC)c(=O)c3c2c2ccccc2n3C)CC1	2.91% (inactive)
O=C(CCC1CCCN(C(=O)c2ccsc2)C1)N1CCN(c2ccccn2)CC1 (stereo unspecified)	-1.82% (inactive)
COc1cccc(OC)c1C(=O)NC(=S)Nc1ccc2c(c1)OCCO2	7.64% (inactive)
COC(=O)N/N=C/c1ccccc1	3.14% (inactive)
CC(C)(C)OC(=O)N1CCN(C(=O)Nc2ccc3c(c2)OCCO3)CC1	3.99% (inactive)
CC(=O)NC(CCS(C)(=O)=O)C(=O)Nc1cc(Cl)ccc1Cl (stereo unspecified)	4.83% (inactive)
COc1ccccc1NC(=O)CN1C(=O)NC(CC(C)C)C1=O (stereo unspecified)	-11.7% (inactive)
CCc1nnc(NS(=O)(=O)c2ccc(N=Cc3c(C)[nH]n(-c4ccc(Cl)cc4)c3=O)cc2)s1	12.1% (inactive)
Cc1ccc(-n2[nH]c(C)c(C=Nc3ccc(S(=O)(=O)Nc4nccs4)cc3)c2=O)c(C)c1	45.6% (inactive)
COc1ccc(NC(=O)CN(Cc2ccccc2)Cc2ccccc2)cc1S(N)(=O)=O	4.02% (inactive)
O=[N+]([O-])c1ccc(-c2nc(NCc3ccccc3)c3ccccc3n2)cc1	-2.12% (inactive)
Cc1ccc(Nc2nc(-c3ccncc3)nc3ccccc23)cc1	-4.95% (inactive)
CN(Cc1ccccc1)c1nc(-c2ccc([N+](=O)[O-])cc2)nc2ccccc12	0.45% (inactive)
Cc1ccc(-c2nc(Cl)nc3ccccc23)cc1	-2.37% (inactive)
CC1(C(=O)N2CCN(c3ccccc3)CC2)CC1(Cl)Cl (stereo unspecified)	0.45% (inactive)

Source: PubChem BioAssay AID1626 (SRMLSC, 2009)
